Reference: PubChem BioAssay AID504607 (Sanford-Burnham Center for Chemical Genomics, 2011)
The campaign covered roughly 6,200 compounds. About 4,800 (77%) were called active.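 The calls were made as follows: active = mean inhibition at 8 µM reaching about 37%, which flags the compound as non-specific (limit read from the data); inactive = the rest.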 So high a share suggests a set chosen from earlier hits. The list is a sample of the results.

Experiment: full-length luciferase signal inhibition, confirmation, counter-screen for Mdm2/MdmX interaction inhibitor project, cell-based, single concentration, SaOS-2 (AID 504607);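 also: p53-null SaOS-2 cells with luciferase driven by a doxycycline-inducible promoter; compound on cells about two nights before reading with doxycycline added after day one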
Conditions: SaOS-2 full-length luciferase counterscreen, luminescence; at 8 µM; active compounds read high

Row | Structure (SMILES) | inhibition
1 | CCc1ccc(-c2cc3c(=O)n(CC(=O)NCCCN4CCN(Cc5ccccc5)CC4)nc(C)n3n2)cc1 | 60.8% (active)
2 | CC(Nc1nc(N2CCCC2)nc2ccccc12)c1ccccc1 (stereo not drawn) | 88.5% (active)
3 | O=C(Nc1ccc2c(c1)OCCO2)C1CCCC1 | 88.1% (active)
4 | N=c1c2c(-c3ccccc3)c(-c3ccccc3)n(Cc3ccccc3)c2ncn1CCCO | 62% (active)
5 | COc1cc(OC)c2c(-c3cccc(-c4cccc(N)c4)c3)cc(=O)oc2c1 | 50.1% (active)
6 | Cc1cccc(Nc2nc3c(S(=O)(=O)c4ccccc4)nnn3c3ccccc23)c1C | 94.3% (active)
7 | O=C1N/C(=C/c2cccn2-c2ccccc2)C(=O)N1c1cccc(Cl)c1 | 126% (active)
8 | COc1ccc(NC(=O)c2cc(-c3cc(OC)c(OC)c(OC)c3)nc3ccccc23)c(OC)c1 | 58.2% (active)
9 | OC(CNCC1CCCO1)Cn1c2ccc(Br)cc2c2cc(Br)ccc21 (stereo not drawn) | 52.2% (active)
10 | O=C(CCCN1C(=O)/C(=C/c2ccco2)SC1=S)Nc1ccccc1 | 50% (active)
11 | COc1cccc(CNCCc2c[nH]c3ccccc23)c1OCc1ccccc1F | 42% (active)
12 | c1ccc2c(c1)C(=NC1CCCCC1)NC2=NC1CCCCC1 | 42.2% (active)
13 | FC(F)(F)c1nnc2c3ccccc3c(Cl)nn12 | 79.9% (active)
14 | CN(c1ccccc1)S(=O)(=O)c1cc(C(=O)N2CCN(c3ncccn3)CC2)ccc1Cl | 83.9% (active)
15 | CC(=O)c1ccc(Oc2cc(C)nc(-n3nc(C)cc3C)n2)cc1 | 78.7% (active)
16 | O=C(N/N=C\c1cc2c(cc1Cl)OCO2)c1ccc(Br)s1 | 94.6% (active)
17 | COc1cccc(CNC(=O)c2nnn(CC(=O)Nc3cc(Cl)ccc3C)c2N)c1 | 47.8% (active)
18 | CCn1cc(CN2CCC(C(=O)Nc3cccc(-c4cccc(Cl)c4)c3)CC2)c(C)n1 | 74.2% (active)
19 | COc1ccc2sc(-c3ccc(S(C)(=O)=O)cc3)c(C#Cc3cncn3C)c2c1 | 44.8% (active)
20 | CCCC(=O)Nc1nc2ccc(NC(=O)c3cccnc3)cc2s1 | 108% (active)

Row | Structure (SMILES) | inhibition
21 | COc1ccc2cc1Oc1ccc(cc1)C[C@H]1c3cc(c(OC)cc3CCN1C)Oc1c(O)c(OC)cc3c1[C@H](C2)N(C)CC3 | 51.1% (active)
22 | COc1ccc(Cc2nnc(N/N=C/c3ccccc3O)[nH]c2=O)cc1OC | 38.6% (active)
23 | N/C(=N\OC(=O)c1ccc2c(c1)OCO2)c1ccc(Br)cc1 | 137% (active)
24 | C[C@@H]1C[C@@H]2O[C@H]2/C=C\C=C\C(=O)Cc2c(Cl)c(O)cc(O)c2C(=O)O1 | 33.8% (inactive)
25 | Cc1ccc(-n2[nH]c(C)c(/C=N/NC(=O)c3cccc([N+](=O)[O-])c3)c2=O)cc1C | 46.2% (active)
26 | CCN(CC)c1ccc(/C=N/Nc2nc(C)cc(C)n2)c(O)c1 | 38.6% (active)
27 | COc1cc(NC(=O)c2[nH]cnc2C(N)=O)cc(C(=O)Nc2cccc(C(F)(F)F)c2)c1 | 50% (active)
28 | COc1ccc(-c2n[nH]c(C)c2-c2ccc(OC)c(OC)c2)c(O)c1 | 53.7% (active)
29 | CCSc1nsc(NC(=O)Nc2cccc(C(C)=O)c2)n1 | 41% (active)
30 | CCCC(O)(CCC)C(=O)NN(C(=O)CCl)c1cccc(C)c1 | 23.7% (inactive)
31 | CC1(C)CC(N2CCN(C(c3ccccc3)c3ccccc3)CC2)=CC(=[N+]2CCCCC2)C1 | 55.6% (active)
32 | N#Cc1ccc(C(=O)Nc2nc(-c3cccs3)c(C(=O)C(F)(F)F)s2)cc1 | 54.4% (active)
33 | COc1ccc(C(=O)NC2CCCc3c2cnn3-c2cccc(C)c2C)c(OC)n1 (stereo not drawn) | 54.8% (active)
34 | COc1ccccc1-n1nnnc1S(=O)(=O)Cc1ccc(Cl)cc1 | 52.1% (active)
35 | COc1cc2c(cc1OC)C(C)N(S(=O)(=O)c1cnc(Cl)c(Cl)c1)CC2 (stereo not drawn) | 45.3% (active)
36 | CC1CCCCC1NC(=O)/C(C#N)=C/C=C/c1ccccc1[N+](=O)[O-] (stereo not drawn) | 57.2% (active)
37 | COc1ccc(N=Cc2c(O)[nH]c3ccccc23)cc1OC | 65.3% (active)
38 | COc1c(C)c2c(c(O)c1C/C=C(\C)CCC(=O)O)C(=O)OC2 | 22.9% (inactive)
39 | COc1cccc(-c2nnc(NC(=O)c3ccc(S(=O)(=O)N(CC(C)C)CC(C)C)cc3)o2)c1 | 24.3% (inactive)
40 | Cc1ccc(C2CC(=O)NC(SCC(=O)OCc3ccccc3)=C2C#N)o1 (stereo not drawn) | 55.9% (active)

Row | Structure (SMILES) | inhibition
41 | O=[N+]([O-])c1ccc(Oc2ccc(F)cc2Br)c2ccncc12 | 16% (inactive)
42 | O=C(Nc1ccc(Cl)cc1)Nc1nnc(/C=C/c2ccccc2)s1 | 75.8% (active)
43 | CN1CCN(CCCNC(=O)c2ccc(/C=C3\Oc4ccccc4N(Cc4ccc(Cl)cc4)C3=O)cc2)CC1 | 62.6% (active)
44 | Cc1c(Cl)c([N+](=O)[O-])nn1Cc1ccc(C(=O)N/N=C\c2cc(Cl)ccc2O)o1 | 32.4% (inactive)
45 | C=CCn1c(C)cc(C(=O)CN2C(=O)c3ccccc3C2=O)c1C | 103% (active)
46 | O=C(CSc1nc(Nc2ccccc2)nc(N2CCOCC2)n1)Nc1cc(Cl)ccc1O | 65.1% (active)
47 | Cc1ccccc1OCCOc1ccc([N+](=O)[O-])cc1/C=N/n1cnnc1 | 89% (active)
48 | Brc1ccc2ncnc(NCc3cccnc3)c2c1 | 26.8% (inactive)
49 | Cn1cc([N+](=O)[O-])c(C(=O)Nc2cnn(Cc3ccc(F)cc3)c2)n1 | 74.9% (active)
50 | Cc1ccc(-c2nc3ccccc3[nH]2)cc1NC(=O)c1sc2ccccc2c1Cl | 18.5% (inactive)
51 | COc1cc(NC(=O)c2ccccc2NS(=O)(=O)c2ccc(Cl)s2)cc(OC)c1 | 40.5% (active)
52 | COc1ccc(C2=Nn3c(nnc3-c3ccccc3OC)SC2)cc1OC1CCCC1 | 68.2% (active)
53 | COc1cccc2sc(NNC(=O)c3nc4ccccc4s3)nc12 | 68.2% (active)
54 | COc1ccc(CCn2c(=N)c(C(=O)NCC3CCCO3)cc3c(=O)n4cccc(C)c4nc32)cc1OC (stereo not drawn) | 54% (active)
55 | CCc1nc(C)cn1S(=O)(=O)c1cc([N+](=O)[O-])ccc1Cl | 103% (active)
56 | Cc1cc(CNC(=O)c2cccc([N+](=O)[O-])c2)c2ccccc2n1 | 41.5% (active)
57 | CCN1CCN(CCNC(=O)c2ccc(/C=C3/Sc4ccccc4N(Cc4cccc(C)c4)C3=O)cc2)CC1 | 27.6% (inactive)
58 | CC(NC(=O)Nc1ccccc1)C(c1cccs1)N1CCN(c2ccccc2)CC1 (stereo not drawn) | 58% (active)
